ZTA DNA inh – blocks Epstein-Barr virus ZTA, an EBNA-1 counter-screen | P03206 | ZTA-DNA binding, fluorescence polarization | inhibition, % at 11 µM | 0.15% of 320,000 active; in the data active means inhibition above about 33%
Target sequence (P03206 whole entry, looked up): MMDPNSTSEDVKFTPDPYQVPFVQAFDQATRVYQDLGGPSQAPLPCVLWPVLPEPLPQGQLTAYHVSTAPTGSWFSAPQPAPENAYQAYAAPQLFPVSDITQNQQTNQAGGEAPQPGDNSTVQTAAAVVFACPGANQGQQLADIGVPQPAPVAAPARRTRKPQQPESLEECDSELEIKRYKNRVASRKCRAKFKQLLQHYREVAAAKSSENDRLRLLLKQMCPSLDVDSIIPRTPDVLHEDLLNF
NR3A LBD binder – modulates the human NR3A ligand-binding domain. Tm shift relative to glycine control, % at 25 µM. 2.5% of 340,000 active. NR3A LBD differential scanning fluorimetry, Tm shift; 0% = protein alone, 100% = glycine-bound protein;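 active means melting temperature shift of at least 10% of the positive control shift, at one fixed dose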
dFosB act-1 – activators of mouse delta FosB homodimer; activation, % at 25 µM; purified delta FosB, TAMRA-CDK5 oligo fluorescence polarization; percent of positive-control signal above neutral wells; AID 493131; P13346; 0.99% of 340,000 active;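 active means mean activation above about 17%, with every replicate also reaching it, limit read from the data, passing the limit was not always enough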
TPT1 inh – C. albicans TPT1 enzyme inhibition; inhibition, % at 5 µM; recombinant caTPT1, FP RNA substrate dephosphorylation; AID 1962; 0.81% of 300,000 active;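 active means inhibition above the mean of all tested compounds plus 3 SD, set per screening campaign, cut at about 24% in these data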
EBNA-1 inhibitor – blocks EBNA-1 binding to DNA. inhibition, % at 14.8 µM. EBNA-1 DNA binding, fluorescence polarization. 0.34% of 300,000 active. AID 1950; in the data active means inhibition above about 28%
Rpn11 inh – inhibitors of human proteasome Rpn11; O00487; human 26S proteasome, Ub4-pepOG fluorescence polarization; 20S core pre-blocked with epoxomicin; inhibition, % at 20 µM; 0.59% of 360,000 active;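 active means inhibition at 20 µM, scaled to each plate's controls, above about 33%, limit read from the data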
dFosB act-2 – activators of mouse delta FosB homodimer DNA binding; 2,400 tested, under 10 active; activation, % at 24.9 µM; AID 588690; purified delta FosB, TAMRA-CDK5 oligo fluorescence polarization; normalised: neutral wells 0, positive control 100; shares compounds with dFosB act-1;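 active means highest replicate activation at or above 34% and every replicate reaching that threshold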;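 further: higher polarization means more probe DNA bound by delta FosB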
Hits are given with their value; . = inactive; / = no result given. The list is not random: actives were taken first. Their share in the collection is about 4.5%.

SMILES	ZTA DNA inh	NR3A LBD binder	dFosB act-1	TPT1 inh	EBNA-1 inhibitor	Rpn11 inh	dFosB act-2
Cc1csc2c(=O)sc(NC(=O)c3ccc(F)cc3)nc12	.	.	/	.	.	.	/
COc1ccc(/C=C2/SC(=O)N(CC(=O)NCCC(C)C)C2=O)cc1OC	.	.	17.0	.	.	.	.
CCCc1c(C(=O)N/N=C/c2ccccc2OCc2ccc(F)cc2)nnn1-c1nonc1N	.	.	.	.	.	.	/
Cc1ccc(-c2nnc(NCc3nc4ccccc4[nH]3)c3ccccc23)cc1S(=O)(=O)N1CCOCC1	.	.	56	.	.	.	.
Cc1ccc(NC(=O)c2cccs2)cc1NC(=O)c1ccco1	.	.	.	.	.	.	/
O=C(CC(=O)c1ccccc1)Nc1ccc(Cl)cc1	.	.	.	.	.	.	/
CC(NC(=O)C(=O)N/N=C/c1ccccc1)c1ccccc1 (stereo unspecified)	.	.	.	.	.	.	/
COc1ccc(C(=O)Nc2ccccc2C(=O)NC(Cc2ccc(O)cc2)C(=O)NNC(=O)c2ccc(C)cc2)cc1 (stereo unspecified)	.	.	100	.	.	.	.
O=C(NCCN1CCOCC1)c1ccc(Cl)c(S(=O)(=O)N2CCOCC2)c1	.	.	.	.	.	.	/
CC(=O)c1ccc(NS(=O)(=O)c2ccc(N/C=C/C(=O)c3ccc(F)cc3)cc2)cc1	.	16	44	.	.	.	.
COc1cccc(-c2cc(C(=O)Nc3cccnc3Cl)no2)c1	.	.	31	.	.	.	.
C#CCOCCOCCOCCNc1nc(N2CCN(C(=O)[C@H](CCCCN)n3cc(CN)nn3)CC2)nc(N2CCN(C(=O)[C@H](CCCCN)n3cc([C@@H](N)[C@H](C)CC)nn3)CC2)n1	/	.	42.8	/	/	.	.
CC(/C=N/NC(=O)COc1ccccc1C)=N\NC(=O)COc1ccccc1C	.	12.5	22.1	.	.	.	.
COc1cc(/C=N/NS(=O)(=O)c2ccc(C)c([N+](=O)[O-])c2)cc([N+](=O)[O-])c1O	.	.	.	.	.	.	/
CCCn1c(N)c(C(=O)CSc2n[nH]c(-c3ccc(C)cc3)n2)c(=O)[nH]c1=O	.	.	27.7	.	.	.	.
O=C(Nc1ccc(Cl)cc1)c1ccc(OC2CSC2)cc1	.	.	20.8	.	.	.	.
CCOc1ccc(NC(=O)c2sc3nc(N4CCOCC4)c4c(c3c2N)CC(C)(C)OC4)cc1	.	.	.	.	.	.	/
O=C(CN1C(=O)c2ccccc2C1=O)NCC(=O)OCC(=O)c1ccc(Br)cc1	.	.	46	.	.	.	.
O=C(NNc1ccccc1[N+](=O)[O-])Nc1ccc(Cl)c(Cl)c1	.	15	29	.	.	.	.
Cc1nc(/C(N)=N/OC(=O)c2c(-c3ccccc3Cl)noc2C)cs1	.	.	.	.	.	.	/
CCC(C)(C)C1CCc2c(sc(N)c2C(N)=O)C1 (stereo unspecified)	.	.	.	.	.	.	/
CCOc1cc(S(=O)(=O)n2ccnc2)ccc1Cl	.	.	.	.	.	.	/
CSc1ccccc1NC(=O)CN(C)CC(=O)Nc1ccccc1C(F)(F)F	.	.	.	.	.	.	/
COc1ccc2cc(C)c3nnc(SCC(=O)Nc4cc(OC)c(OC)cc4C(=O)O)n3c2c1	.	.	.	.	.	.	/
O=C(Nc1ccc2c(c1)OCO2)Nc1ccc(Cl)cc1Cl	.	34	29	.	.	.	.
O=C(COC(=O)c1cc(=O)[nH]c2ccccc12)NCc1ccc(Cl)cc1	.	.	57.0	/	/	.	.
COc1ccc(S(=O)(=O)N(C)C)cc1NC(=O)C1CCN(c2ncnc3sc(C)c(C)c23)CC1	/	.	47	/	/	.	.
CC(=O)Nc1cccc(-c2ccnc3c2CC(C)(C(=O)NCc2cccs2)O3)c1 (stereo unspecified)	/	/	/	/	/	.	/
